From publication PMC12864922, “TDP-43 directly inhibits mRNA accumulation in neurites through modulation of mRNA stability” come the findings set out here.

Whole data set: some 9,900 sequences, median “r (bound/input frequency ratio)” near 0.7, cut for the highest 2% near 6.5. What follows is part of a selection rich in the highest values, with near analogues and random picks from the rest.

To fix the notation:
B1: ENSMUSG00000031028.414|Tub|94:98;228:232;234:246;252:260 (ssRNA)
RNA: GGGAGUUCUACAGUCCGACGAUCGCUUCGAUAUCCGCAUGCUAUUCUUUUUGGUCCUUGGCUGGGUAGCAAAUUGGUGAGAAGAGCAGCCUAGUCUGUAAGAGUGCAGGGCAGCUGGAACCUUAGGCAGCUCCUCUCAUACCUACCGGCUCCACACCCUAACACUCUCCACCCUCUGCUCCAAACCAGUUCUUCUGCAGAGUGGUGAUGUUAGCUUCCCCAGCUCCUCUCCAAGUCUAGCUUUUUCUGUCCUUCUGGCUCCAAGGUGCUCACACACACACACACACACACUGUCACACACACACUCUUGCGGUCGCACUAGUGUGGAAUUCUCGGGUGUCAAGG
B2: ENSMUSG00000031028.183|Tub (ssRNA)
RNA: GGGAGUUCUACAGUCCGACGAUCGCUUCGAUAUCCGCAUGCUAAGGGCACAUGUCUCUUGGUUACCUCACUGGUUAAUGGCAGAGUUGAGAACCUCAAAUUCUUUUGUUCCUACUGUUGCCCAGAAACUAGACUCUCUGACCUGCUAGGGUCUAUUCUGCAUGUCCUUUCUCUUCCCAGUUCCAGAGAUGAAACCCCUCCGAGUUAAUGUAUAAGGUUGGAAACCUUUCAGUAGGGAAUCAGGCAGUUCCCUGUUGAAAGUUGUCUGAGUUUUUGCACACCAUUCUGAUCUGAUGUGGCCUGUCUCUUGCGGUCGCACUAGUGUGGAAUUCUCGGGUGUCAAGG
B3: ENSMUSG00000028439.343|Fam219a (ssRNA)
RNA: GGGAGUUCUACAGUCCGACGAUCGCUUCGAUAUCCGCAUGCUACCAGUUCGCAUCCCCACCACUCAUCAUCUGGGCCCCAACGCUAGAACUCCCCCCACCGCAUCCCCACUGGGCUCUUUGACUCACCCUUCUAGAACAUGGGUGCCUCCUCUCUUUAGACUGCUGCCUUUGCCUCUGACUUCCUGUGGGAUUGAGAGCCAAGGGCCAGUGCCCUUGUGAGCGCACUAGUUCCGAAGCAGGCAAGGGCAUUAGGUGGUAUAUACAUAGCGGGUAGGGGUAGGAAGCUGGCAGCCUGCAGCUUCCUCUUGCGGUCGCACUAGUGUGGAAUUCUCGGGUGUCAAGG
B4: ENSMUSG00000061578.87|Ksr2 (ssRNA)
RNA: GGGAGUUCUACAGUCCGACGAUCGCUUCGAUAUCCGCAUGCUAGGGUUAAACUUGCAAACAUCUGAUUUUAGAGGUCCCAUUCCAAGAUGGAAGUCACCGGUUGCCGCUGAGCACACAAUUCUGAAGGACAGUAGGCAGUCCUGCAGGUCUUUUUUAGCACAGGGCCUCUCUGGGGACCAGUCCCUGGCCUUCACCCUUCUCCCAUUUUGUAAGAACACUGUUCUAACUCACCUCAUGCCCACGCUACCCUGGGCAACUGGAGAACACCAUAGCGUUUCAGCUGAUGUGACAUUUGGUGUGACCUCUUGCGGUCGCACUAGUGUGGAAUUCUCGGGUGUCAAGG
B5: ENSMUSG00000058297.298|Spock2|53:58 (ssRNA)
RNA: GGGAGUUCUACAGUCCGACGAUCGCUUCGAUAUCCGCAUGCUAAGAGAAUACCCGAGGGCCACCCUGAUGCCCAGGAAGAGUGAGGGCAGCCCCCACACACGUGGAAGAGGCUGGGCAGCUAGCUACUGGGGACCUUGUGCUGAGGCUUCCAGGACAAAGCCCCAGUCUGGCUCUCCCCCAGCCUCUCAGGGGCACUGGCUGGUCACAUCCACUGAGUAUUGAUCGGUUGGACUUUAGGGAAGAGCCUCCUCCUUCCCAUUCCUUUCUGCCACCCUGGAAUGGCCACCUUAAUCGUCAUCUCCCUCUUGCGGUCGCACUAGUGUGGAAUUCUCGGGUGUCAAGG
B6: ENSMUSG00000058297.296|Spock2|65:70 (ssRNA)
RNA: GGGAGUUCUACAGUCCGACGAUCGCUUCGAUAUCCGCAUGCUAAGAGAAUGAGAGAGAGAAUACCCGAGGGCCACCCUGAUGCCCAGGAAGAGUGAGGGCAGCCCCCACACACGUGGAAGAGGCUGGGCAGCUAGCUACUGGGGACCUUGUGCUGAGGCUUCCAGGACAAAGCCCCAGUCUGGCUCUCCCCCAGCCUCUCAGGGGCACUGGCUGGUCACAUCCACUGAGUAUUGAUCGGUUGGACUUUAGGGAAGAGCCUCCUCCUUCCCAUUCCUUUCUGCCACCCUGGAAUGGCCACCUUACUCUUGCGGUCGCACUAGUGUGGAAUUCUCGGGUGUCAAGG
B7: ENSMUSG00000058297.287|Spock2|119:124 (ssRNA)
RNA: GGGAGUUCUACAGUCCGACGAUCGCUUCGAUAUCCGCAUGCUAAGAGAGAGAGAGAGAGAGAGAGAGAGAGAGAGAGAGAAAGAGAGAGAGAAUGAGAGAGAAUGAGAGAGAGAAUACCCGAGGGCCACCCUGAUGCCCAGGAAGAGUGAGGGCAGCCCCCACACACGUGGAAGAGGCUGGGCAGCUAGCUACUGGGGACCUUGUGCUGAGGCUUCCAGGACAAAGCCCCAGUCUGGCUCUCCCCCAGCCUCUCAGGGGCACUGGCUGGUCACAUCCACUGAGUAUUGAUCGGUUGGACUUUACUCUUGCGGUCGCACUAGUGUGGAAUUCUCGGGUGUCAAGG
B8: ENSMUSG00000058297.289|Spock2|107:112 (ssRNA)
RNA: GGGAGUUCUACAGUCCGACGAUCGCUUCGAUAUCCGCAUGCUAAGAGAGAGAGAGAGAGAGAGAGAGAAAGAGAGAGAGAAUGAGAGAGAAUGAGAGAGAGAAUACCCGAGGGCCACCCUGAUGCCCAGGAAGAGUGAGGGCAGCCCCCACACACGUGGAAGAGGCUGGGCAGCUAGCUACUGGGGACCUUGUGCUGAGGCUUCCAGGACAAAGCCCCAGUCUGGCUCUCCCCCAGCCUCUCAGGGGCACUGGCUGGUCACAUCCACUGAGUAUUGAUCGGUUGGACUUUAGGGAAGAGCCUCCUCUUGCGGUCGCACUAGUGUGGAAUUCUCGGGUGUCAAGG
B9: ENSMUSG00000058297.295|Spock2|71:76 (ssRNA)
RNA: GGGAGUUCUACAGUCCGACGAUCGCUUCGAUAUCCGCAUGCUAAAUGAGAGAGAAUGAGAGAGAGAAUACCCGAGGGCCACCCUGAUGCCCAGGAAGAGUGAGGGCAGCCCCCACACACGUGGAAGAGGCUGGGCAGCUAGCUACUGGGGACCUUGUGCUGAGGCUUCCAGGACAAAGCCCCAGUCUGGCUCUCCCCCAGCCUCUCAGGGGCACUGGCUGGUCACAUCCACUGAGUAUUGAUCGGUUGGACUUUAGGGAAGAGCCUCCUCCUUCCCAUUCCUUUCUGCCACCCUGGAAUGGCCCUCUUGCGGUCGCACUAGUGUGGAAUUCUCGGGUGUCAAGG
B10: ENSMUSG00000058297.290|Spock2|101:106 (ssRNA)
RNA: GGGAGUUCUACAGUCCGACGAUCGCUUCGAUAUCCGCAUGCUAAGAGAGAGAGAGAGAGAGAAAGAGAGAGAGAAUGAGAGAGAAUGAGAGAGAGAAUACCCGAGGGCCACCCUGAUGCCCAGGAAGAGUGAGGGCAGCCCCCACACACGUGGAAGAGGCUGGGCAGCUAGCUACUGGGGACCUUGUGCUGAGGCUUCCAGGACAAAGCCCCAGUCUGGCUCUCCCCCAGCCUCUCAGGGGCACUGGCUGGUCACAUCCACUGAGUAUUGAUCGGUUGGACUUUAGGGAAGAGCCUCCUCCUUCUCUUGCGGUCGCACUAGUGUGGAAUUCUCGGGUGUCAAGG
B11: ENSMUSG00000058297.293|Spock2|83:88 (ssRNA)
RNA: GGGAGUUCUACAGUCCGACGAUCGCUUCGAUAUCCGCAUGCUAAAAGAGAGAGAGAAUGAGAGAGAAUGAGAGAGAGAAUACCCGAGGGCCACCCUGAUGCCCAGGAAGAGUGAGGGCAGCCCCCACACACGUGGAAGAGGCUGGGCAGCUAGCUACUGGGGACCUUGUGCUGAGGCUUCCAGGACAAAGCCCCAGUCUGGCUCUCCCCCAGCCUCUCAGGGGCACUGGCUGGUCACAUCCACUGAGUAUUGAUCGGUUGGACUUUAGGGAAGAGCCUCCUCCUUCCCAUUCCUUUCUGCCACCUCUUGCGGUCGCACUAGUGUGGAAUUCUCGGGUGUCAAGG
B12: ENSMUSG00000058297.288|Spock2|113:118 (ssRNA)
RNA: GGGAGUUCUACAGUCCGACGAUCGCUUCGAUAUCCGCAUGCUAAGAGAGAGAGAGAGAGAGAGAGAGAGAGAGAAAGAGAGAGAGAAUGAGAGAGAAUGAGAGAGAGAAUACCCGAGGGCCACCCUGAUGCCCAGGAAGAGUGAGGGCAGCCCCCACACACGUGGAAGAGGCUGGGCAGCUAGCUACUGGGGACCUUGUGCUGAGGCUUCCAGGACAAAGCCCCAGUCUGGCUCUCCCCCAGCCUCUCAGGGGCACUGGCUGGUCACAUCCACUGAGUAUUGAUCGGUUGGACUUUAGGGAAGCUCUUGCGGUCGCACUAGUGUGGAAUUCUCGGGUGUCAAGG
B13: ENSMUSG00000029636.202|Wasf3|244:248 (ssRNA)
RNA: GGGAGUUCUACAGUCCGACGAUCGCUUCGAUAUCCGCAUGCUAACCAAAUGGCGAUUCCAUAGUCCUGGCUGAGGCAGGGGCUCAAAGUCCAGUGUCUGCUUUGCAAUUCUGGAAGGACAGCUGCUUAUUUAAAUAAGUCUGUGAUAUCCGCAGGCUUGGGUUACAGGGAGGACCUUGCAGAGGGACCAGGACACUGCCUUCCCUUAGGUGCAUUAUUUACGUGGCCUGCAGCUCUUAAUAUCUCUCACUGUUUAUGAAAAGAAAGAUUCAGAUCCGGGGUGACAUACACACAGUUGACAGGGCUCUUGCGGUCGCACUAGUGUGGAAUUCUCGGGUGUCAAGG

The target in the experiment is TDP-43 (Homo sapiens, UniProt Q13148 1-414). The experiment can be described thus: RNA Bind-n-Seq with designed 260-mer pool; 25 mM Tris-HCl, 150 mM KCl, 3 mM MgCl2, BSA (printed 500 mg/mL), 20 units/mL SUPERase IN; pH not stated; 500 nM RNA pool, 1 h, 4 C; TDP-43 5, 50, 500 nM; high values mean tight binding. The note with it: protein: recombinant; tags: SBP (GST cleaved off with PreScission; pGEX-GST-SBP). The procedure, abridged: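 For each oligo, R gives binding as its mapped-read-normalized abundance after pulldown divided by its abundance in input. Bead-captured SBP-tagged TDP-43 (5, 50 or 500 nM) was incubated with 500 nM of an in vitro-transcribed 260-nt 3′ UTR oligo pool for 1 h at 4 °C in 25 mM Tris-HCl, 150 mM KCl, 3 mM MgCl2, BSA and SUPERase IN on streptavidin beads. Washed, biotin-eluted RNA was reverse transcribed, PCR-amplified and sequenced.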
Sequence of TDP-43 (Q13148 whole entry): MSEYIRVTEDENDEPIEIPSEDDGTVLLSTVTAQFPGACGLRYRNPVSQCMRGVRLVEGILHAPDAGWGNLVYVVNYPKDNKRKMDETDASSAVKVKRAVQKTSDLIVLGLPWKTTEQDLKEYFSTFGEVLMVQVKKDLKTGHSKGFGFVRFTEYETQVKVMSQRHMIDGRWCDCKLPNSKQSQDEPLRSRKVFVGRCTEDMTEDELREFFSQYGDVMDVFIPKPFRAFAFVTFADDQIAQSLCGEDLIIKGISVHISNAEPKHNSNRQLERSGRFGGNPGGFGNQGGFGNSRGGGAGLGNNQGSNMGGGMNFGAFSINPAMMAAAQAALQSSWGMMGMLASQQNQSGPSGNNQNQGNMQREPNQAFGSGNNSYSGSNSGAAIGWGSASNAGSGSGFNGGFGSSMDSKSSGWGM
On to B1, for which the binding signal is 2.86 R (bound/input frequency ratio).

For the molecule B2, the binding signal was 0.952 R (bound/input frequency ratio).

For the molecule B3, the binding signal is 0.735 R (bound/input frequency ratio).

As for B4, the binding signal was 0.338 R (bound/input frequency ratio).

In the case of B5, the binding signal is 2.36 R (bound/input frequency ratio).

On to B6, for which the binding signal is 4.88 R (bound/input frequency ratio).

In the case of B7, the binding signal is 7.84 R (bound/input frequency ratio).

Consider B8, for which the binding signal is 7.59 R (bound/input frequency ratio).

With B9, the binding signal was 3.59 R (bound/input frequency ratio).

Take B10: the binding signal is 8.37 R (bound/input frequency ratio).

Take B11: the binding signal is 3.42 R (bound/input frequency ratio).

B12: the binding signal is 7.71 R (bound/input frequency ratio).

Take B13: the binding signal is 0.996 R (bound/input frequency ratio).
